Compound activity as filed in PubChem BioAssay.
Myc binder: binds human c-Myc on microarray. P01106. small molecule microarray, His-c-Myc binding, anti-His fluorescence. calls only. actives 1.5% (n = 17,000). AID 624141;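 active means spot fluorescence over background with P-value below 7% in all four replicate spots, showing protein binding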;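 further: score is binary with 100 for all four spots passing and 0 otherwise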
p53 PUMA act: restores mutant p53 pathway signaling in SW480 cells; SW480 PUMA-promoter luciferase, p53 mutant reactivation; actives 1.5% (n = 28,000); activation, % at 9.98 µM; in the data active means activation above about 52%
mut p53 SMM: binders of human mutant p53; calls only; actives 0.4% (n = 17,000); small molecule microarray binding, anti-GST fluorescence; AID 624136;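 active means compounds whose four printed spots each glow above background more than chance allows, each with a p-value under 7%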
NFkB binder: binds human NF-kappa-B p105 on microarray; P19838; Small molecule microarray, anti-His fluorescence binding; calls only; actives 1.3% (n = 17,000);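 active means spot fluorescence over background significantly raised, with a chance value under 7% in all four replicate spots of the compound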;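 further: probe protein is his-tagged human p50 processed subunit at 1 µg/ml; raw spot fluorescence signals with no normalization applied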
Target sequence (P19838 1-433 limits assumed): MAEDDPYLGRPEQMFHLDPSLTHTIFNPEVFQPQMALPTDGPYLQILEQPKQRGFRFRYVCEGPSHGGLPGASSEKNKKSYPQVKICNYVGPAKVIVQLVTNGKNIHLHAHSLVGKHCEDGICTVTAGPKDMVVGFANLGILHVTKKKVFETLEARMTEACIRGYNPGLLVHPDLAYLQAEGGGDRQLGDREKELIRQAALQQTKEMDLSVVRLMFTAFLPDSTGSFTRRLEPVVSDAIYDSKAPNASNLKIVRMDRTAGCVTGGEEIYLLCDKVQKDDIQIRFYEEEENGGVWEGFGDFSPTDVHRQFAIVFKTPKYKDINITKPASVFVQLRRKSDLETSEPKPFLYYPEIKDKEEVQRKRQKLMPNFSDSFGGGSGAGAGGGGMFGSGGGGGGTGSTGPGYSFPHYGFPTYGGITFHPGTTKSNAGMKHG
STAT3 SMM: binds human STAT3 on microarray | AID 624138 | calls only | Small molecule microarray, His-STAT3 binding, anti-His fluorescence | actives 0.2% (n = 17,000) | P40763;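 active means compounds whose four printed spots each show fluorescence over background unusually high for their array block, chance value under 7%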
* marks the source's active call; other numbers are inactive results; i = inactive; . = not tested or not shown; + = active, no number. Sampled rows, rich in hits. Any-hit rate of the full collection: about 2.8%.

SMILES | Myc binder | p53 PUMA act | mut p53 SMM | NFkB binder | STAT3 SMM
CN(c1ccccc1C(=O)Nc1ccccc1C(=O)N1CCOCC1)S(C)(=O)=O | . | -16 | . | . | .
Cc1nc2ccccc2n1CC(O)COc1ccccc1Cl (configuration not stated) | . | -6 | . | . | .
CSc1ccccc1NC(=O)CN(c1cc(C(F)(F)F)ccc1Cl)S(C)(=O)=O | . | -3 | . | . | .
Cc1cccc(-c2nnc(SCC(=O)c3ccccc3)n2-c2ccccc2)c1 | . | 4 | . | . | .
Cc1cc(C(=O)NCc2ccco2)no1 | i | -7 | i | i | i
COc1ccc(S(=O)(=O)N(C)C[C@@H]2Oc3ccc(NC(=O)Nc4ccc(C(F)(F)F)cc4)cc3CC(=O)N([C@@H](C)CO)C[C@H]2C)cc1 | i | -37 | i | i | i
Cc1c(NC(=O)CN(c2cc(Cl)ccc2Cl)S(C)(=O)=O)c(=O)n(-c2ccccc2)n1C | . | -3 | . | . | .
COC(=O)c1c(NC(=S)NCc2ccccn2)sc2c1CCC2 | . | 68* | . | . | .
CCOC(=O)c1ccccc1NC(=O)COc1ccccc1 | i | 8 | i | i | i
C[C@@H]1CN([C@@H](C)CO)C(=O)c2cccc(NC(=O)Nc3ccc(C(F)(F)F)cc3)c2O[C@H]1CN(C)S(=O)(=O)c1cn(C)cn1 | + | 20 | i | + | i
COc1ccccc1C(=O)Nc1ccc2c(c1)nc(CCNC(C)=O)n2C | . | 131* | . | . | .
CC1CC[C@@]2(OC1)O[C@H]1CC3C4CC=C5C[C@@H](O[C@@H]6O[C@H](CO)[C@@H](O)[C@H](O)[C@H]6O)CC[C@]5(C)C4CC[C@]3(C)[C@@]1(O)[C@@H]2C (some centres not stated) | i | 12 | i | + | i
CCn1nccc1C(=O)Nc1nc2ccccc2n1CCN1CCCCC1 | + | -2 | i | i | i
O=C(Cn1nnc2sc3c(c2c1=O)CCCC3)NCc1ccco1 | + | 4 | i | i | i
COCCNC(=O)c1ccccc1NC(=O)Nc1ccc(Cl)cc1 | . | 61* | . | . | .
CCC1=C/C(=C\N(C)c2ccccc2)C(=O)S1 | . | 75* | . | . | .
O=C(O)CCCC(=O)Nc1ccc(Br)cc1C(=O)O | + | 7 | i | + | i
Cc1ccc(-n2c(SCC(=O)Nc3sc4c(c3C#N)CCCC4)nnc2-c2ccccc2)cc1 | . | -3 | . | . | .
O=C(c1ccc([N+](=O)[O-])cc1)n1nc(-c2ccc(Cl)cc2)nc1NCc1ccco1 | . | 128* | . | . | .
Cc1cc(Cl)ccc1OC(C)C(=O)Nc1cccc(-c2nnc(-c3ccccc3)o2)c1 (configuration not stated) | . | 85* | . | . | .
O=C(NCc1ccco1)c1cc2nc(-c3cccs3)cc(C(F)(F)Cl)n2n1 | i | 18 | i | i | i
O=C(CSc1nc2cc3ccccc3cc2[nH]1)Nc1ccccc1Cl | . | -33 | . | . | .
C[C@]12CCC(=O)C=C1CC[C@@H]1C2CC[C@@]2(C)C1CC[C@@H]2C(=O)CO (some centres not stated) | i | -11 | + | i | i
COc1cc(CO)ccc1OCC(=O)Nc1ccccc1F | . | 64* | . | . | .
C[C@@H]1O[C@@H](O[C@H]2[C@H](O)[C@@H](O)[C@H](O[C@H]3[C@H](O[C@H]4CC[C@@]5(C)C(=CC[C@H]6C7C[C@@H]8O[C@]9(CC[C@@](C)(CO[C@@H]%10O[C@H](CO)[C@@H](O)[C@H](O)[C@H]%10O)O9)[C@H](C)C8[C@@]7(C)CCC65)C4)O[C@H](CO)[C@@H](O)[C@@H]3O)O[C@@H]2CO)[C@H](O)[C@H](O)[C@H]1O (some centres not stated) | i | -92 | i | i | i
SMILES | Myc binder | p53 PUMA act | mut p53 SMM | NFkB binder | STAT3 SMM
O=C(Cn1cc(C(=O)c2ccccc2F)c2ccccc21)NCC1CCCO1 (configuration not stated) | . | -6 | . | . | .
CC(C)NC(=O)N(C)C[C@@H]1Oc2ncc(C#Cc3ccc(C(F)(F)F)cc3)cc2C(=O)N([C@H](C)CO)C[C@@H]1C | + | -13 | + | + | i
Cc1ccc(N(C(C)C(=O)Nc2ccccc2-c2ccccc2)S(C)(=O)=O)cc1 (configuration not stated) | . | -9 | . | . | .
CC(C)Oc1ccc2c(=O)cc(-c3ccccc3)oc2c1 | i | 22 | i | i | i
C[C@@H]1CN([C@H](C)CO)C(=O)Cc2cc(N(C)C)ccc2O[C@H]1CN(C)S(=O)(=O)c1cccs1 | i | -1 | i | i | i
O=C1NC(=O)c2cc(Nc3ccc(F)cc3)c(Nc3ccc(F)cc3)cc21 | i | -39 | + | i | i
Cc1cc(=O)[nH]c(SCCOc2ccc(Br)cc2Cl)n1 | . | 80* | . | . | .
c1ccc(Cn2ccnc2SCc2nnc(-c3ccccc3)o2)cc1 | + | 17 | + | i | i
CCC(Oc1ccccc1)C(=O)Nc1cccc(NC(C)=O)c1 (configuration not stated) | i | -7 | i | i | i
C[C@@H]1CN([C@@H](C)CO)C(=O)c2cc(NS(=O)(=O)c3cccs3)ccc2O[C@@H](C)CCCCO[C@@H]1CN(C)C(=O)CCC(F)(F)F | i | -2 | i | + | i
Cc1cccc(OCC(=O)Nc2cc(C(F)(F)F)ccc2N2CCOCC2)c1 | . | -3 | . | . | .
O=C(CNS(=O)(=O)c1cc(Cl)ccc1Cl)Nc1ccc(Cl)cc1 | . | 12 | . | . | .
Cc1ccc(-c2nc3ncccc3o2)cc1NC(=O)COc1cc(Cl)c(Cl)cc1Cl | . | 5 | . | . | .
